The results in this text go back to PubChem BioAssay (NCATS).

“And” between values parts separate entries of the source, which are not always exact repeats. Equal values may be shown once. Records with an inconclusive call do not appear. The source made the active and inactive calls. Unless noted, calls come from the whole dose curve; as a rule, active = well fitted curve in the direction sought with a large enough effect; inconclusive = small, poorly fitted or top-dose-only effect, or another doubt; inactive = no such curve, though single readings can be large; an effect the other way counts as inactive or inconclusive. Where only a bound is given, the exact number is not on record here.

Assay [1] can be described thus: Cell Viability - BJ (AID 421; calls by dose curve;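 note: potency is the fitted concentration of half-maximal effect; cells exposed to compound for 40 hours at 37 °C before readout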). The settings on record: BJ fibroblast viability, qHTS. An outline of the steps: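 Quantitative HTS: ATP depletion in BJ cells after 40 hr compound exposure in complete culture medium, detected with CellTiter-Glo; AC50 from standard Hill fits.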
In general terms: In qHTS, concentration-response curves come from the screen itself.

Assay [2] is described as follows: Cell Viability - SK-N-SH (AID 435; calls by dose curve;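 note: potency is the fitted concentration of half-maximal effect; compound exposure lasted 40 h at 37 °C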). The settings on record: SK-N-SH neuroblastoma cell viability qHTS. In outline:
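SK-N-SH human neuroblastoma cells (1500/well) were exposed to compounds in complete medium for 40 h at 37 °C, and intracellular ATP was then measured by CellTiter-Glo luminescence. AC50 was taken from Hill fits, normalized to DMSO and 100 uM tamoxifen.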

A short description of assay [3]: MultiTox-Fluor Cytotoxicity Assay - LYMP1-002 - Live Cells (AID 955).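 Note: cells exposed to compound for 16 hours; % is set by controls: 0 for no effect and ±100 for the full control effect.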 The settings on record: LYMP1-002 lymphoblastoid live-cell protease fluorescence viability; series mostly up to 46.1 µM. In outline:
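Cells were seeded at 2500 per well and incubated 5 hr. Compounds were then added for 16 hr at 37 C, followed by MultiTox-Fluor reagent for 60 min at room temperature and fluorescence reading of viable-cell protease signal.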

Assay [4] is described as follows: Cell Viability - LYMP1-003 - Assay at 40 hr (AID 964). Note: % is set by controls: 0 for no effect and ±100 for the full control effect; nearly all actives have a fitted effect of over 60% in size. The following applies: LYMP1-003 lymphoblastoid viability; series mostly up to 92.2 µM. An outline of the steps:
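Luminescent ATP signal (CellTiter-Glo) served as the viability read-out after 40 hr compound treatment of human lymphoblastoid LYMP1-003 cells at 37 C. Decreases in ATP were fitted with the Hill equation to give AC50.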

Assay [5] in a line: Cell Viability - LYMP2-019 (AID 973).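 Note: 0% = DMSO alone and full effect = 92 µM tetraoctylammonium bromide; nearly all actives have a fitted effect of over 55% in size.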 The following applies: LYMP2-019 lymphoblastoid cell line viability; series mostly up to 92.2 µM. In outline:
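Cytotoxicity is scored as a concentration-dependent drop in cellular ATP after cells (2500/well) receive compound for 24 hr at 37 C. Tetraoctylammonium bromide serves as positive control.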

A short description of assay [6]: Cell Viability - LYMP2-023 (AID 975).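 Note: cellular ATP measured by luciferase luminescence as viability proxy; plate controls were DMSO only for no effect and 92 µM tetraoctylammonium bromide control for full effect; nearly all actives have a fitted effect of over 55% in size.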 The following applies: LYMP2-023 lymphoblastoid cell viability; series mostly up to 92.2 µM. An outline of the steps:
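Steps: seed 2500 human lymphoblastoid cells per well, incubate 5 hr at 37 C, add compound for 24 hr at 37 C, add CellTiter-Glo, hold 30 min at room temperature, read luminescence. AC50 derived by Hill modelling.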

Assay [7] is described as follows: Cell Viability - LYMP2-025 (AID 976).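 Note: plate controls were DMSO only for no effect and tetraoctylammonium bromide control for full effect.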 The settings on record: LYMP2-025 lymphoblastoid cell viability; series mostly up to 92.2 µM. In outline: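 Acute cytotoxicity is scored as a concentration-dependent fall in intracellular ATP, measured by luciferase luminescence, in human lymphoblastoid LYMP2-025 cells exposed to compound for 24 hours at 37 C. AC50 values come from standard Hill fits.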

Assay [8] in a line: Cell Viability - LYMP2-022 (AID 987).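 Note: 0% = DMSO alone and full effect = tetraoctylammonium bromide at 92 µM; nearly all actives have a fitted effect of over 55% in size.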 The following applies: LYMP2-022 lymphoblastoid cell viability; series mostly up to 92.2 µM. In outline:
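Cells were seeded at 2500 per well, rested 5 hr at 37 C, and treated with titrated compounds for 24 hr at 37 C. Cellular ATP was then quantified by luciferase luminescence, and AC50 values were derived from Hill-modelled concentration-response curves.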

Assay [9] addresses Glucocorticoid receptor (Homo sapiens) (UniProt P04150). Nature of the assay: qHTS assay for small molecule antagonists of glucocorticoid receptor signaling (AID 588533; active = well fitted inhibition curve with a large enough effect in the signal ratio, with a control signal flat, not every such curve was filed as active; the % refers to the signal ratio;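 note: cells stimulated with 2 nM dexamethasone as agonist; % is set by controls: 0 for no effect and ±100 for the full control effect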). The following applies: HeLa MMTV-bla, GRE beta-lactamase ratio, antagonist mode, 18 h; series mostly up to 76.8 µM. An outline of the steps:
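Antagonist-mode qHTS: compound titrations added to GRE-bla HeLa cells, then dexamethasone 2 nM final; 18 h, 37 C. CCF4 FRET fluorescence normalized to dexamethasone and DMSO; IC50 from Hill fit.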

The nature of assay [10]: qHTS assay for small molecule antagonists of peroxisome proliferator-activated receptor delta signaling (AID 588535).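 Note: cells co-treated with a PPAR-delta agonist as stimulator during compound exposure.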 The settings on record: HEK293T PPARd-UAS-bla, beta-lactamase FRET ratio, 18 h; 460 nm channel. An outline of the steps:
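Inhibition of PPAR-delta response element-driven beta-lactamase expression is measured in HEK293T cells exposed to a compound titration series for 18 hrs at 37 C. Half-maximal inhibition comes from Hill equation fitting.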

Assay [11] is described as follows: Cell Viability - LYMP2-001 (AID 921).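 Note: 0% = DMSO only and full inhibition = tetraoctylammonium bromide control wells; nearly all actives have a fitted effect of over 70% in size.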 The settings on record: LYMP2-001 lymphoblastoid cell viability; series mostly up to 92.2 µM. An outline of the steps: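 Human lymphoblastoid cells (Coriell), 2500 per well, were preincubated 5 hr at 37 C, then exposed to compounds in complete medium for 24 hr at 37 C. Cellular ATP was read by CellTiter-Glo luminescence; AC50 from Hill fits of concentration-response data.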

The nature of assay [12]: Cell Viability - LYMP2-018 (AID 985).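 Note: compound exposure lasted 24 hr at 37 °C; plate controls were DMSO only for no effect and tetraoctylammonium bromide at 92 µM for full effect; nearly all actives have a fitted effect of over 50% in size.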 The following applies: LYMP2-018 lymphoblastoid cells, viability (qHTS); series mostly up to 92.2 µM. In outline: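 Seed 2500 lymphoblastoid cells per well, incubate 5 hr at 37 C, add compound and incubate 24 hr at 37 C, add CellTiter-Glo, wait 30 min at room temperature, then read luminescence.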
The target of assay [13] is Peroxisome proliferator-activated receptor gamma (Homo sapiens) (UniProt P37231). Nature of the assay: qHTS assay for small molecule antagonists of peroxisome proliferator-activated receptor gamma signaling (AID 588537; active = well fitted inhibition curve with a large enough effect in the signal ratio, with a control signal flat, not every such curve was filed as active; the % refers to the signal ratio;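 note: reporter cells co-stimulated with 50 nM rosiglitazone agonist during compound treatment; % of control where 0% means no effect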). The settings on record: HEK293 PPARg-UAS-bla, beta-lactamase ratio, antagonist mode; series mostly up to 76.8 µM. An outline of the steps: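 Compounds are tested as concentration series for inhibition of rosiglitazone-driven (50 nM) reporter expression in GeneBLAzer PPAR-gamma-UAS-bla HEK293 cells. After 16 h at 37 C, CCF4 substrate is added for 2 h at room temperature and blue/green fluorescence is measured.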
Chain of Peroxisome proliferator-activated receptor gamma (Homo sapiens) (P37231 whole entry, looked up): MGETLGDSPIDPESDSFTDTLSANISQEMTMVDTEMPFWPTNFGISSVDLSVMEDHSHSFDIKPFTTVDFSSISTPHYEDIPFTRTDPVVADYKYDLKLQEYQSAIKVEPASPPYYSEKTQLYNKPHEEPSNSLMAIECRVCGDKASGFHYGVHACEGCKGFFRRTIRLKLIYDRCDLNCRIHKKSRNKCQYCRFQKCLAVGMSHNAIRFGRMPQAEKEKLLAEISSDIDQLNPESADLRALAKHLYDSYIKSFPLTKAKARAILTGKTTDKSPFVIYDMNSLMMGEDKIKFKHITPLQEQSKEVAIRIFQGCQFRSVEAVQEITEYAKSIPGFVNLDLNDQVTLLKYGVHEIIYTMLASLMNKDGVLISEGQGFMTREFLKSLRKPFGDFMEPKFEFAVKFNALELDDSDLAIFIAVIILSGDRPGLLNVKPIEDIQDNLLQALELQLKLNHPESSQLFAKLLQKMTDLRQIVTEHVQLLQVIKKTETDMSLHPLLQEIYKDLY

The target of assay [14] is Thyroid hormone receptor beta (Homo sapiens) (UniProt P10828). Nature of the assay: qHTS assay for small molecule antagonists of thyroid hormone receptor beta signaling (AID 588547; active = well fitted inhibition curve with a large enough effect in the signal ratio, with a control signal flat, not every such curve was filed as active; the % refers to the signal ratio;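 note: cells stimulated with 0.4 nM T3 agonist during compound exposure; % is set by controls: 0 for no effect and ±100 for the full control effect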). The settings on record: TR-UAS-bla HEK293, beta-lactamase ratio, antagonist mode, 18 h. In outline: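 TR-UAS-bla GripTite HEK293 cells in 2% charcoal/dextran FBS medium were preincubated 4 h at 37 C, given compound (0.59 nM to 92 uM) plus 0.4 nM T3 (final) for 18 h, then CCF4 for 2 h at RT; Hill fit gave IC50.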
Chain of Thyroid hormone receptor beta (Homo sapiens) (P10828 whole entry, looked up): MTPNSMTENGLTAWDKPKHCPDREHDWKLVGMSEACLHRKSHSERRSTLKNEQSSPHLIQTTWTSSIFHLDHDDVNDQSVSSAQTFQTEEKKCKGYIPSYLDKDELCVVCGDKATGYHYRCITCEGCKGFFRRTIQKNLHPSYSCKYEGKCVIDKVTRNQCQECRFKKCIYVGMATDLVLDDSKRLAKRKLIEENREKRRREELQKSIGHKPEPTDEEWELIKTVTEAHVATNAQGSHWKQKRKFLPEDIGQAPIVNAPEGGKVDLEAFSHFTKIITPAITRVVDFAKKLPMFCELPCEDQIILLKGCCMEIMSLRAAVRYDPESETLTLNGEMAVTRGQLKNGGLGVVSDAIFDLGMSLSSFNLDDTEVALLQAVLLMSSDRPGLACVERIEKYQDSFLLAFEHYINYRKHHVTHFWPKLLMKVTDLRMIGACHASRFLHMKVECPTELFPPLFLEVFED

Assay [15] deals with Voltage-gated inwardly rectifying potassium channel KCNH2 (Homo sapiens) (UniProt Q12809). Nature of the assay: qHTS Assay for Small Molecule Inhibitors of the Human hERG Channel Activity (AID 588834).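 Note: top concentration of the series differs between compounds; % is set by controls: 0 for no effect and ±100 for the full control effect; lower thallium flux fluorescence means stronger hERG block; nearly all actives have a fitted effect of over 50% in size.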 The settings on record: U2OS BacMam hERG, FluxOR thallium flux fluorescence; series mostly up to 92.2 µM. An outline of the steps:
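In hERG-transduced U2OS cells, dye-loaded for 1 hr at room temperature in dark, test compounds incubated 10 min at 37 °C before thallium stimulation. AC50 values derived by Hill modelling of concentration-response.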

In assay [16] the target is Mitogen-activated protein kinase 10 (Mus musculus) (UniProt Q61831). The assay is described as follows: JNK3 AlphaScreen Assay (AID 530; active = well fitted curve in either direction with a large enough effect, not every such curve was filed as active;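 note: kinase came from lysate of stimulated human HepG2 cells; % is set by controls: 0 for no effect and ±100 for the full control effect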). The settings on record: JNK3 lysate, c-Jun phosphorylation; series mostly up to 11.4 µM. An outline of the steps: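 Phosphorylation of biotinylated GST-cJun(1-79) at Ser73 is measured by AlphaScreen proximity luminescence. Enzyme is JNK3 in HepG2 lysates activated with interleukin-1beta and tumor necrosis factor alpha; ATP is 10 uM final.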
A general note: Alpha assays give light when donor and acceptor beads are brought close together.

Assay [17] is described as follows: MultiTox-Fluor Cytotoxicity Assay - LYMP1-001 - Live Cells (AID 947).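 Note: 0% = DMSO only and full inhibition = tetraoctylammonium bromide control.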 The following applies: LYMP1-001 lymphoblastoid cells, live-cell protease fluorescence viability; series mostly up to 92.2 µM.
Assay [18] has as its target Glucocorticoid receptor (Homo sapiens) (UniProt P04150). Nature of the assay: qHTS assay for small molecule agonists of glucocorticoid receptor signaling (AID 588532; active = well fitted curve in the direction sought with a large enough effect in the signal ratio, with a control signal flat; the % refers to the signal ratio;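 note: 100% = dexamethasone at 0.1 µM and 0% = DMSO only wells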). The settings on record: HeLa MMTV-bla, beta-lactamase ratio, agonist, 18 h; stronger effect = higher value; percent of dexamethasone control, DMSO zero. In outline: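 Stimulation of a glucocorticoid response element-driven beta-lactamase gene was measured in HeLa cells. Responses were scaled between DMSO basal and 0.1 uM dexamethasone, then fitted for half-maximal stimulation.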

Assay [19] can be described thus: Cell Viability - LYMP2-007 (AID 979).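 Note: cells exposed to compound for 24 h before reading; 0% = DMSO only and the negative end = 92 µM tetraoctylammonium bromide; nearly all actives have a fitted effect of over 60% in size.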 The settings on record: LYMP2-007 lymphoblastoid cell viability; series mostly up to 92.2 µM. An outline of the steps:
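Cells are seeded at 2500 per well and rested 5 hr. Compounds are then added over a concentration series for 24 hr at 37 C. CellTiter-Glo is added for 30 min at room temperature before luminescence reading.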

For assay [20], the target named is Bile acid receptor (Homo sapiens) (UniProt Q96RI1). The assay is described as follows: qHTS assay for small molecule antagonists of farnesoid X receptor signaling (AID 588526; calls by dose curve; note: % is set by controls: 0 for no effect and ±100 for the full control effect). The following applies: HEK293T FXR-UAS-bla, beta-lactamase ratio, antagonist mode; series mostly up to 76.7 µM. An outline of the steps:
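Concentration-response titrations were fitted to the Hill equation for half-maximal inhibition and maximal response, with data normalised to 50 uM chenodeoxycholic acid and DMSO control wells. Cells: FXR-UAS-bla HEK293T, dialyzed FBS.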

Chain of Voltage-gated inwardly rectifying potassium channel KCNH2 (Homo sapiens) (Q12809 whole entry, looked up): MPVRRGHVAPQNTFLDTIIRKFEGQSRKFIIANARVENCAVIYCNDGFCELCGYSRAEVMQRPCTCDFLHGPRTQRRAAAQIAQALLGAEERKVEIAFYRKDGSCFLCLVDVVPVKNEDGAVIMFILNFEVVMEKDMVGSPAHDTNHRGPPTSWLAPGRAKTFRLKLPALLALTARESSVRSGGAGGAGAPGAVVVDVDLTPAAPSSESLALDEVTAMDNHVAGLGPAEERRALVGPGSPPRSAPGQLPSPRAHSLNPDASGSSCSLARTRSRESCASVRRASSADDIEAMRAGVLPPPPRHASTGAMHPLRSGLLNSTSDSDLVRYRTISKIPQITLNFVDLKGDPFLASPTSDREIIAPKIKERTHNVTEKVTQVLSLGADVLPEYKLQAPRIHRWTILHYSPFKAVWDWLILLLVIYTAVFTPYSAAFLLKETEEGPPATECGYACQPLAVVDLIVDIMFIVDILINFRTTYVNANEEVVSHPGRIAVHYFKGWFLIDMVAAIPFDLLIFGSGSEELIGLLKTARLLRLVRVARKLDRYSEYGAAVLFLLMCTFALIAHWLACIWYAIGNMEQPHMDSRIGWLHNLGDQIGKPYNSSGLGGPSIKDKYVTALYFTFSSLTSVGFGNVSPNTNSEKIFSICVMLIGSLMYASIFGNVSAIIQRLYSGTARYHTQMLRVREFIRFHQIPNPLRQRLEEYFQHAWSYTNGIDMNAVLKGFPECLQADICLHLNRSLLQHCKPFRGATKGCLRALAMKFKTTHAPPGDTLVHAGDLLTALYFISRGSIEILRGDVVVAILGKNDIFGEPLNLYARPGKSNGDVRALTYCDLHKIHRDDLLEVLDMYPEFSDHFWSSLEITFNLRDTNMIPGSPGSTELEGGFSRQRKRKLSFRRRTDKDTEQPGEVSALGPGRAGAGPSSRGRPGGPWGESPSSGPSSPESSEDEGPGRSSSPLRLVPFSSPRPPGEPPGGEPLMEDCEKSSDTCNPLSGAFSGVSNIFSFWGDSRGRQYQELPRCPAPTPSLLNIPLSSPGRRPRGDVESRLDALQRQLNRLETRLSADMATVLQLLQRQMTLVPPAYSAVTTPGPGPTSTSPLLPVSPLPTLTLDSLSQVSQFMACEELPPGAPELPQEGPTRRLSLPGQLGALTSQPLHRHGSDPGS
Chain of Bile acid receptor (Homo sapiens) (Q96RI1 whole entry, looked up): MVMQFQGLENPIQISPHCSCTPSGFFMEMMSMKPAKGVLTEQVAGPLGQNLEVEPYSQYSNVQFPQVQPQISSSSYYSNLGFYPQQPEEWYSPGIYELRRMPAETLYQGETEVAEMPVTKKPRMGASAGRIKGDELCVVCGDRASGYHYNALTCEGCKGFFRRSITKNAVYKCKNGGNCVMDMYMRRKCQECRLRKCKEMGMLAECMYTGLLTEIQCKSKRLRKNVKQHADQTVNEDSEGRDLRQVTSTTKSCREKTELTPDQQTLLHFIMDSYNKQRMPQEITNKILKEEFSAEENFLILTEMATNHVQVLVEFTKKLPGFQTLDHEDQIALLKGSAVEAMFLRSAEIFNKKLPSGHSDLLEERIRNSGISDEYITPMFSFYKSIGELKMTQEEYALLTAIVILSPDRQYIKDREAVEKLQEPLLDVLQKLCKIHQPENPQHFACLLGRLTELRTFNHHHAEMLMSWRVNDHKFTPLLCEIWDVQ
Chain of Glucocorticoid receptor (Homo sapiens) (P04150 whole entry, looked up): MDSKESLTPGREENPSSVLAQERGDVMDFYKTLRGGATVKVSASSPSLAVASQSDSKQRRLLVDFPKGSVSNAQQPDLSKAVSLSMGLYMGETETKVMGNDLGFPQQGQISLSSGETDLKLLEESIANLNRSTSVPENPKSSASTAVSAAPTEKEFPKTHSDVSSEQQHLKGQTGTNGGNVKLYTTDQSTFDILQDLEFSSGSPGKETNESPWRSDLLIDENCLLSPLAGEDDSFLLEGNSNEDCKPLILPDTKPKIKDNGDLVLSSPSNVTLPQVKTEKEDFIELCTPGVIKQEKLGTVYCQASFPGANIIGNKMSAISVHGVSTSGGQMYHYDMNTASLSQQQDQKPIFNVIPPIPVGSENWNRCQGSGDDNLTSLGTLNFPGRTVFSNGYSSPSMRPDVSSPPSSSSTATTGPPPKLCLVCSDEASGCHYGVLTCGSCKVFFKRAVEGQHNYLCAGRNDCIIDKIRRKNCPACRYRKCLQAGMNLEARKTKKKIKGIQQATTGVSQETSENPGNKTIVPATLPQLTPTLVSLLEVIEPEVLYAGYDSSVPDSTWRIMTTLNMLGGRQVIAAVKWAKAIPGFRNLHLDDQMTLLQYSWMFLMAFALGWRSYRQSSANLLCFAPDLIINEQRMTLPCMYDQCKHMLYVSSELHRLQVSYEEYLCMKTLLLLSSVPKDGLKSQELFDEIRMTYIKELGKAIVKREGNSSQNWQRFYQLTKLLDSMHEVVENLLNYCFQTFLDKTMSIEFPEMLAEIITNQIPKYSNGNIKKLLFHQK

For the compound `NC(=O)c1ccc([N+](=O)[O-])cc1`, the Potency in assay [1] and in assay [2] was > 92 µM (inactive) throughout. Besides, in [3], the compound was called inactive. The Potency entry in [4], in assay [5], in [6], in assay [7], in assay [8] and in assay [9] was “inactive” in each case. In addition, in [10], the max response worked out at 16.9%.

As for `Cc1ccc(C(=O)O)cc1[N+](=O)[O-]`, the Potency in assay [1] and in assay [2] was > 92 µM (inactive) each time. The Potency entry in assay [11], in assay [4], in [6], in [12], in assay [13] and in assay [15] was “inactive” throughout. Moreover, the outcome in assay [3] was inactive. In addition, the activity change % (negative = inhibition) in assay [14] is 2.7% (inactive).

Turning to `CCNC(=S)NCC`, the Potency in assay [2] was > 92 µM (inactive). For the same compound, the Potency entry in [16], in [17], in assay [4], in assay [5], in assay [6] and in [7] was “inactive” throughout. Further, the Potency entry in assay [13] and in [15] was “inactive” throughout. Besides, the max response in assay [10] came out at 61.6%.

As for `O=CC(=O)c1ccccc1`, the Potency in assay [1] is > 92 µM (inactive). The Potency result in assay [16], in assay [4], in assay [7] and in assay [9] was “inactive” throughout. In addition, in [18], the activation was -5.46% (inactive). For the same compound, the max response in [10] came to 7.18%.

In the case of `Cc1cc(=O)oc2cc(O)cc(O)c12`, in [2], the Potency was > 92 µM (inactive). The Potency result in assay [11], in assay [17], in [5], in [6], in assay [7] and in assay [19] was “inactive” throughout. The Potency result in assay [20] and in assay [9] was “inactive” each time. Also, in [3], the compound was classed as inactive. The activation in assay [18] is 9.06% (inactive).

`Brc1cc(Oc2cc(Br)c(Br)c(Br)c2Br)c(Br)c(Br)c1Br`: the Potency in assay [1] was > 92 µM (inactive). Also, the Potency entry in [16], in assay [11], in assay [17], in [6], in assay [19] and in assay [12] was “inactive” throughout. The Potency entry in [8], in [9], in assay [13] and in [15] was “inactive” throughout. In addition, the result in assay [3] was inactive. In addition, in assay [10], the max response was 14.5% and 36.5%.

On to `c1ccc(SCCSc2ccccc2)cc1`, for which the Potency in assay [2] was > 92 µM (inactive). In addition, the Potency entry in assay [11], in [17], in assay [5], in assay [6], in [8] and in assay [20] was “inactive” throughout. Moreover, the Potency entry in assay [13] is “inactive”. The max response in assay [10] was 21.4%.

Take `CC(=O)OC(C(=O)c1ccccc1)c1ccccc1` (centres undefined): the Potency in assay [2] was > 92 µM (inactive). Besides, the Potency result in assay [4], in assay [5], in [19], in [12], in assay [8] and in assay [20] was “inactive” in each case. In addition, the Potency result in assay [9] and in assay [13] was “inactive” in each case.
